Compounds with a hit are over-represented: about 12% of the library has one in this group of screens.
HP1b binding inh: HTS for Inhibitors of HP1-beta Chromodomain Interactions with Methylated Histone Tails; Chromobox protein homolog 1 (Homo sapiens), P83916; AlphaScreen HP1-beta / biotin-H3K9me3 peptide binding; Potency, µM (top dose mostly 114 µM), usual class: inhibitors; 390,000 compounds, 0.56% hits; AID 540317, 2011; note: nearly all actives have a fitted effect of over 70% in size
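HP1-beta protein (50 nM final) preincubated 30 min at room temperature with biotinylated H3(1-18)K9me3 peptide (50 nM) in PBS pH 7.4, 0.01% Tween-20, then compound added for 30 min. AlphaScreen streptavidin donor/nickel chelate acceptor beads (10 ug/mL final), 30 min dark, luminescence read.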
PI5P4K alpha inh: qHTS for Inhibitors of phosphatidylinositol 5-phosphate 4-kinase (PI5P4K); Phosphatidylinositol 5-phosphate 4-kinase type-2 alpha (Homo sapiens), P48426; PI5P4Kalpha enzyme, ADP-Glo luminescence, 60 min; hits give low values; max response, %; 330,000 compounds, 1.2% hits; AID 652105, 2013; active = max response of -50% or lower; inconclusive = between -30% and -50%; inactive = -30% or higher; note: value at the top dose of about 77 µM
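qHTS, 1536-well: enzyme/substrate mix, compound by pin tool, 5 microM ATP final; RT 60 min; ADP-Glo reagents 1 (45 min) then 2 (30 min); luminescence.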
G9a inh: qHTS Assay for Inhibitors of Histone Lysine Methyltransferase G9a. 350,000 compounds, 8.8% hits. Potency, µM (doses to about 102 µM), actives largely listed as inhibitors. Histone-lysine N-methyltransferase EHMT2 (Homo sapiens), Q96KQ7. AID 504332, 2011. G9a H3K9 monomethylation, AlphaScreen, 2 h; note: nearly all actives have a fitted effect of over 75% in size
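Methyltransferase reactions run at room temperature for 2 h (20 nM enzyme, 500 nM biotin-H3K9 peptide, 20 uM SAM) after a 15 min compound preincubation; product detected by AlphaScreen beads and anti-H3K9me1 antibody.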
JMJD2A Tudor: qHTS Assay for Inhibitors of JMJD2A-Tudor Domain | 390,000 compounds, 4.4% hits | AlphaScreen JMJD2A-Tudor / H3K4me3 peptide binding | Potency, µM (series often up to 114 µM), actives largely listed as inhibitors; note: nearly all actives have a fitted effect of over 50% in size
PLK1 PBD block: qHTS for Inhibitors of PLK1-PDB (polo-like kinase 1 - polo-box domain): Primary Screen; Serine/threonine-protein kinase PLK1 (Homo sapiens), P53350; Plk1 PBD binding of FITC phosphopeptide, fluorescence polarization; Potency, µM, usual class: inhibitors; 360,000 compounds, 2.8% hits; AID 720504, 2013; note: series mostly up to about 57 µM; nearly all actives have a fitted effect of over 65% in size
Target sequence (P53350 whole entry, looked up, the tested form may be a part): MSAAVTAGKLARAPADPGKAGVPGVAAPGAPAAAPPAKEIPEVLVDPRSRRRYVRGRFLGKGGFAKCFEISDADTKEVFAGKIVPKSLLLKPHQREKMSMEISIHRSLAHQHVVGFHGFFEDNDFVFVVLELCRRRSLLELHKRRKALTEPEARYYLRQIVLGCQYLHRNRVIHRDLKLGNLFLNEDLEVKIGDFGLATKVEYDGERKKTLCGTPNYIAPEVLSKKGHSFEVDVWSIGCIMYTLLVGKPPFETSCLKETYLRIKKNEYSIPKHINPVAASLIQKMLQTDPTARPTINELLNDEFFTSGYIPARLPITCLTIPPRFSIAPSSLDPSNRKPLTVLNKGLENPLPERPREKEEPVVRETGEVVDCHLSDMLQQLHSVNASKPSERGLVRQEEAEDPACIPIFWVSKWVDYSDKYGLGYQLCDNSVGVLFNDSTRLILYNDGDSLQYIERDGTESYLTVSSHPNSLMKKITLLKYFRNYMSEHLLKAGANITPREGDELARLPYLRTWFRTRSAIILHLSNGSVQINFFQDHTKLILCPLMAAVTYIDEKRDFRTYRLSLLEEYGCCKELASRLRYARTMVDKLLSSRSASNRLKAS
BAZ2B block: qHTS Assay for Inhibitors of BAZ2B | AID 504333, 2011 | 360,000 compounds, 4.4% hits | Potency, µM (highest dose often 114 µM), most hits filed as inhibitors | Bromodomain adjacent to zinc finger domain protein 2B (Homo sapiens), Q9UIF8 | AlphaScreen BAZ2B-H3K14Ac peptide displacement; note: nearly all actives have a fitted effect of over 60% in size
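Protein-peptide AlphaScreen: BAZ2B 50 nM, b-H3K14Ac 50 nM, 1x PBS pH 7.4 + 0.01% Tween-20. Preincubation 30 min RT; cpd 30 min RT (top 110 uM); beads 20 min RT, light-protected.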
A number is an active result; – = inactive; ? = inconclusive; · = not tested or not shown; ! = a repeat was not active; [ ] = dose if it differs, or a comment. Unless noted, calls come from the whole dose curve; as a rule, active = well fitted curve in the direction sought with a large enough effect; inconclusive = small, poorly fitted or top-dose-only effect, or another doubt; inactive = no such curve, though single readings can be large; an effect the other way counts as inactive or inconclusive.

SMILES	HP1b binding inh	PI5P4K alpha inh	G9a inh	JMJD2A Tudor	PLK1 PBD block	BAZ2B block
Clc1ccc2[nH]c3c(c2c1)CCNC3	–	–	79.4µM	–	–	–
C=Cn1ccnc1P(=S)(c1ccc(N(C)C)cc1)c1nccn1C=C	–	·	–	?	–	?
O=C1[C@H]2[C@@H](C3CC3)N3C(=O)CN(CC4CC4)C(=O)[C@@]3(Cc3ccccc3)[C@H]2C(=O)N1c1ccccc1	–	–	·	–	–	·
N#CC(=C(O)c1ccc(S(=O)(=O)N(CCCl)CCCl)cc1)c1nc2ccccc2[nH]1	–	–	·	–	–	·
S=c1nc(-c2ccccc2)n(-c2ccccc2)[nH]1	–	–	2.8µM	3.5µM	–	–
CCOC(=O)[C@]12Cc3cc(OC)ccc3[C@H]1N(Cc1ccccc1)C(=O)c1ccccc12	–	–	·	–	–	·
CCOc1cccc(CNC2CN3CCC2CC3)c1 (centres undefined)	–	·	?	–	–	–
CCOc1cc(/C=C2/C(=O)NC(=O)N(c3ccc(CC)cc3)C2=O)ccc1OC(=O)c1cccs1	–	-69.9	–[0.501 µM]	79.4µM	5.97µM	50.1µM
O[C@H]1CCCC[C@H]1N1CCC(c2ccccc2)CC1	·	·	–[21.5 µM]	·	·	·
CSCC[C@H](NC(=O)[C@H](Cc1ccccc1)NC(=O)CNC(=O)CNC(=O)[C@@H](N)Cc1ccc(O)cc1)C(=O)O	·	·	–	·	·	·
Cc1oc(-c2ccc(Cl)cc2)nc1CN1C(=O)CN=C(c2ccccc2)c2cc(Cl)ccc21	–	·	?	–	·	–
CCOc1ccc(CC2C(=O)NC(=O)N(c3ccc(CC)cc3)C2=O)cc1 (centres undefined)	–	–	?	–	–	–
CC(C)[C@@]1(NC(=O)[C@@H]2C=C3c4cccc5[nH]cc(c45)C[C@H]3N(C)C2)O[C@@]2(O)[C@@H]3CCCN3C(=O)[C@H](Cc3ccccc3)N2C1=O	·	·	8.91µM	·	·	–
CC(=O)c1cccc(OCC(=O)N2CCN(CC(=O)Nc3cccc(F)c3)CC2)c1	–	–	–[12.7 µM]	–	–	–
CN1CC[C@@]2(CCCN(C(=O)Oc3ccccc3)C2)C1	·	·	–[12.7 µM]	·	·	·
CC(=O)CC(c1ccccc1[N+](=O)[O-])c1c(O)c2ccccc2oc1=O (centres undefined)	–	–	50.1µM	–	–	–
COc1cc(/C=C2/SC(=S)N(Cc3ccccc3)C2=O)ccc1OCC(=O)O	–	–	–[0.501 µM]	?	?	56µM
CCC(C)N1C(=O)NC(=O)C2(Cc3c(ccc4ccccc34)N(C)C2)C1=O (centres undefined)	–	–	1.8µM	–	13µM	?
COc1cc2c(c(OC)c1OC)-c1ccc(O)c(=O)cc1[C@@H](N)CC2	–	?	–[12.7 µM]	79.4µM	–	–
Cc1cc(/C=C2\C(=O)NC(=O)N(c3cccc(Br)c3)C2=O)c(C)n1C	–	–	–	–	–	–
COc1ccc(CNCC(=O)N2CCC3(CC2)OCCO3)cc1	?	·	22.4µM	12.6µM	–	35.5µM
C#C[C@@]1(O)CCC2C3CCC4=C/C(=N/OCC(=O)NC(C(=O)NC(CC(C)C)C(=O)O)C(C)C)CC[C@]4(C)C3CC[C@@]21C (some centres undefined)	–	–	–	–	–	–
CC(C)N1CCN(c2ccc(O)cc2)CC1	?	–	8.91µM	?	–	–
CC1(C)[C@@H](O)C[C@H]2[C@](C)(O)[C@@H]3CC[C@H]4[C@@H](O)[C@@]3(C[C@@H](O)[C@@]21O)C[C@@]4(C)O	·	·	–	·	·	·
C/C=C(/C)C(=O)O[C@H]1C(C)=C2C([C@@H]1OC(=O)CCCCCCC)[C@@](C)(OC(C)=O)C[C@@H](OC(=O)CCC)[C@@]1(O)[C@H]2OC(=O)[C@@]1(C)O (some centres undefined)	·	·	–[12.7 µM]	·	·	·
SMILES	HP1b binding inh	PI5P4K alpha inh	G9a inh	JMJD2A Tudor	PLK1 PBD block	BAZ2B block
CCCc1cc(=O)oc2cc(OCC(=O)N3CCC(C(=O)O)(c4ccccc4)CC3)ccc12	–	–	–[12.7 µM]	–	–	–
Cc1ccc(Cl)cc1N1CCN(C(=O)c2cn(CC(C)C)c(=O)c3c2c2ccccc2n3C)CC1	–	·	?	–	·	?
Cn1ccnc1P(=S)(c1nccn1C)N1CCOCC1	?	·	?	35.5µM	26.7µM	?
O=C(O)COc1ccc(Cl)cc1Cl	–	–	·	–[11.4 µM]	?	·
CCCCn1c(O)c(/C=C2\C=Nc3ccccc32)c(=O)[nH]c1=O	–	–	70.8µM	–	–	–
Clc1ccc(OCCCN2CCCC2)cc1Cl	?	–	10µM	3.98µM	–	?
Cc1nn(Cc2ccccc2)c(Cl)c1C(=O)OCC(=O)N1CCCC1	–	–	–	–	–	?
Clc1ccc(COC(Cn2ccnc2)c2ccc(Cl)cc2Cl)c(Cl)c1 (centres undefined)	–	–	–[2.33 µM]	40µM	?	22µM
Cc1ccc2[nH]c(C)c(CCNCc3ccco3)c2c1	–	–	?	?	–	?
COc1ccccc1N1C(=O)NC(=O)C(CCc2ccncc2)(CCc2ccncc2)C1=O	–	·	–	–	–	–
CCC1Nc2ncnc(N3CCN(c4ccccn4)CC3)c2N(Cc2ccc(Br)cc2)C1=O (centres undefined)	–	–	·	79µM	–	·
CC(C)C1(C)N=C(c2ncccc2C(=O)O)NC1=O (centres undefined)	–	·	31.6µM	22.4µM	–	28.2µM
N#CC1=C(N)Oc2c(c(=O)oc3ccccc23)C1c1ccncc1 (centres undefined)	–	·	–	–	–	–
CN1C(=O)N(C)C(=O)C2(Cc3c(nc4ccccn4c3=O)N3CCc4ccccc4C32)C1=O (centres undefined)	?	–	–	?	16.8µM	–
COc1ccc(NC(=O)CCc2nc(C3=CCN(Cc4cccc(Cl)c4)CC3)no2)cc1OC	–	·	28µM	56µM	·	50µM
c1ccc2c(c1)Nc1ccccc1S2	?	–	12.6µM	?	–	12.6µM
COC(=O)[C@]12C(=O)C(C)=C(O)[C@@]1(C)C(C)=CC1[C@@]34CC[C@@H](OC(C)=O)C(C)(C)C3C(C[C@]12C)OC4=O (some centres undefined)	–	–	–[12.7 µM]	–	–	–
CCOc1cc(-c2c(C#N)c(=O)[nH]c3c2c(C)nn3-c2ccc(F)cc2)ccc1O	–	-56.4	–	–	?	–
c1cncc(CNCCc2ccc3c(c2)OCO3)c1	–	–	·	–	–	–
O=C(CCN1CCN(CCO)CC1)N1c2ccccc2Sc2ccc(C(F)(F)F)cc21	–	–	?	56.2µM	26.7µM	–
CN(C)C(Cc1ccc(Cl)cc1)C(=O)c1ccccc1 (centres undefined)	–	–	45µM	–	–	–
Cc1c(C)c2ccc(OCC(=O)N3CCN(Cc4ccccc4)CC3)cc2oc1=O	–	–	·	–	–	·
CC[C@@]1(O)C(=O)OCc2c1cc1n(c2=O)Cc2cc3c(O)cccc3nc2-1	·	·	2.51µM	·	·	·
S=c1[nH]c2cc(Br)cnc2[nH]1	?	?	3.2µM	20µM	13µM	–
CC(N)Cc1c[nH]c2ccc(Cl)cc12 (centres undefined)	–	·	·	–	–	·
O=C1Nc2ccccc2Sc2ccccc21	–	–	–	–	–	–
CCCC[N+]1(C)C2CC(OC(=O)[C@H](CO)c3ccccc3)CC1C1OC12 (some centres undefined)	·	·	–	·	·	·
CN(C)CCN(C(=O)c1ccc(S(=O)(=O)N2CCc3ccccc32)cc1)c1nc2ccc(F)cc2s1	–	–	3.5µM	?	–	?

From PubChem
